GIRK2 activator: Activates human GIRK2-containing potassium channels; P48051; HEK293 GIRK2/NPY4 cells, thallium flux fluorescence; activation (% efficacy), % for hits at 37.5 µM; 34,000 tested, under 10 active;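 active means primary screen hit, no activity in plain HEK293 cells, and in GIRK2-only cells above 5% efficacy rising with concentration; inactive means the rest, including fluorescent compounds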;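 further: efficacy is normalized control-subtracted fluorescence 15 s after thallium addition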
Target sequence (P48051 whole entry, looked up): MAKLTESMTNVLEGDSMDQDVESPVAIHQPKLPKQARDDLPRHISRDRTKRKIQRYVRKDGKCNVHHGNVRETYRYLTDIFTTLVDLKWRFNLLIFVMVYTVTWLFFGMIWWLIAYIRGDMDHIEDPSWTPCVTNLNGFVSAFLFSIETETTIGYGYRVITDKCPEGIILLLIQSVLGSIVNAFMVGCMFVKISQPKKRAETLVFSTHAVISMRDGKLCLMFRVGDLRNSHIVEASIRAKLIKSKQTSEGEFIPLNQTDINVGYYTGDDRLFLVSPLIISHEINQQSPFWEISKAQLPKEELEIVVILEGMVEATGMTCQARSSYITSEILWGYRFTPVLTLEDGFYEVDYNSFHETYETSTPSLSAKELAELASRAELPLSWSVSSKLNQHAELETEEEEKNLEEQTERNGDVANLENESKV
AMPAR-TARP mod: GluA2-stargazin AMPA receptor complex modulation; O88602+P19491; HEK293 GluA2+stargazin, membrane potential dye (FDSS), glutamate EC50; hits were called plate by plate, in both directions; calls only at 30 µM; 40,000 tested, 3.5% active; AID 1259245;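 active means any of four per-well response measures lying three or more SD from its plate-wide compound average, in either direction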
* hit, by the source's call; i = inactive; . = no result shown; + = active, no number. The sample as a whole holds a higher share of hits than the screen did.

SMILES	GIRK2 activator	AMPAR-TARP mod
CCCc1ccc(S(=O)(=O)NCC2CCN(C(C)C)CC2)cc1	.	i
Cc1c(C(=O)N2CCOCC2)oc2c1C1(CCC2)SCCS1	.	i
Cc1ccccc1-c1ccc(SCC(=O)NCc2ccc3c(c2)OCO3)nn1	i	+
O=C(Nc1c(Cl)cccc1Cl)C1CCCCC1	.	+
CCc1ccc2nc(N(CCN3CCOCC3)C(=O)c3nc4ccccc4s3)sc2c1	i	i
NCC(O)COCC1COc2ccccc2O1 (centres undefined)	i	i
CCOC(=O)c1ccc(NC(=O)c2sccc2N(C)S(=O)(=O)c2ccc(C)cc2)cc1	i	i
Cn1ncc2c1ncn1c(-c3ccc(C(C)(C)C)cc3)nnc21	i	i
CSc1ccccc1CN1CCC(CNC(=O)C(=O)Nc2ccccc2Cl)CC1	i	+
Cc1cc(N2CCN(Cc3ccccc3)CC2)nc(-n2cc([N+](=O)[O-])cn2)n1	i	+
COc1cc(/C=C2\SC(=S)N(c3ccc(C(=O)O)c(O)c3)C2=O)ccc1O	.	+
O=C(Cc1ccc(NC(=O)C23CC4CC(CC(C4)C2)C3)cc1)NC1CC1	i	i
Cc1cc(C)c2c(n1)nn1c(NCCN3CCOCC3)cc(C)nc21	i	+
COCCCn1c(N)c(S(=O)(=O)c2cc(C)ccc2C)c2nc3ccccc3nc21	i	i
CCOc1ccc2ccccc2c1C(=O)NCC(c1cccs1)N1CCOCC1 (centres undefined)	i	+
O=C(NCCc1ccsc1)C1(c2ccc(Cl)cc2)CCCC1	i	+
CC1CN(CC(O)COc2cccc3ccccc23)CC(C)O1 (centres undefined)	.	i
Cc1nc(N2CCCCC2)cc(N2CCN(C(=O)c3ncccn3)CC2)n1	i	i
CCNc1cc(C)nc(N2CCN(C(=O)COc3ccccc3)CC2)n1	i	i
Cc1ccsc1C(O)CNC(=O)C(c1ccccc1)c1ccccc1 (centres undefined)	i	+
COc1cc([N+](=O)[O-])ccc1NC(=O)c1ccc(=O)n(Cc2cccc([N+](=O)[O-])c2)c1	i	+
Cc1ccc(Cl)cc1N1CCN(C(=O)C2CC(=O)c3ccccc32)CC1 (centres undefined)	i	+
Cc1noc(CNC(=O)c2cccc(Cl)c2)n1	i	.
Cn1c(=O)[nH]c(=O)c2c1nc(N1CCN(CC(N)=O)CC1)n2Cc1ccccc1	.	+
C=CCn1c(=O)c2c(nc3n(-c4cc(OC)ccc4OC)c(-c4ccccc4)cn23)n(C)c1=O	i	i
SMILES	GIRK2 activator	AMPAR-TARP mod
CCCCn1c(SCc2nc(-c3ccc(C)cc3)no2)nc2ccsc2c1=O	i	i
CC(=O)OC(COc1ccc(N(C)C(C)=O)cc1)Cn1c2ccccc2c2ccccc21 (centres undefined)	i	+
CNS(=O)(=O)c1c(C)cc(C)c(N(C)S(=O)(=O)c2ccc(Cl)cc2)c1C	.	i
Cc1ccc([N+](=O)[O-])cc1NC(=O)CCN1C(=O)c2ccccc2S1(=O)=O	i	i
CCOC(=O)N1CCN(C(=O)c2c(C(F)(F)F)nn(C(C)C)c2C)CC1	i	i
CN1CCN(NC(=O)C(=O)Nc2ccc3c(c2)OCCO3)CC1	.	+
COc1ccc(S(=O)(=O)Nc2ccccc2C(=O)Nc2ccc([N+](=O)[O-])cc2OC)cc1	i	+
Cn1nc(-c2cccc(NC(=O)c3cccnc3)c2)ccc1=O	i	+
Cc1ccc(-c2ccc(=O)n(CCCNS(=O)(=O)c3ccc(F)cc3)n2)cc1	i	i
O=C(Cc1cccc2ccccc12)NCCOc1ccc(F)cc1	i	i
N#C/C(=C\c1ccnc2ccccc12)c1nc(-c2ccc(F)cc2)cs1	i	i
CC(C)S(=O)(=O)c1ccc(C(=O)Nc2sc3c(c2C(N)=O)CCCC3)cc1	i	i
Cc1ccc(C)c(N2C(=O)N(Cc3ccccc3F)C3CS(=O)(=O)CC32)c1 (centres undefined)	i	+
CCOc1ccc(NC(=O)C(=O)NCc2cccs2)cc1	i	i
CCN1CCCc2cc(CCNC(=O)C(=O)Nc3cc(Cl)ccc3C#N)ccc21	.	i
CC(C)NC(=O)c1nsc(C(=O)N2CCCC2)c1N	i	i
Nc1nnc(C2CCCCC2)o1	.	i
COc1ccc(Cl)c2sc(NC(=O)Nc3c(F)cccc3F)nc12	i	i
O=C(NCc1nc2ccccc2n1CCCCOc1ccccc1Cl)c1ccco1	i	.
O=C(Nc1ccc(-c2ccc(N3CCOCC3)nn2)cc1)Nc1cccc(Cl)c1	i	+
Cc1cnc2c(c1N1CCC(O)CC1)c(=O)n(C)c(=O)n2C	i	i
Cc1ccc(-n2nc3c(c2-n2cccc2)CN(C(=O)c2ccc(F)c(F)c2)C3)cc1	i	i
O=C(Cc1ccc(Cl)cc1)N1CCN(c2ccc(Nc3ccccn3)nn2)CC1	i	i
COc1cccc(C(=O)NCCS(=O)(=O)N2CCC3(CC2)OCCO3)c1	.	+
O=S(=O)(/C=C/c1ccccc1)NCC1CCN(Cc2ccsc2)CC1	i	.
SMILES	GIRK2 activator	AMPAR-TARP mod
COC(=O)Nc1ccc(CC(=O)NCc2cccs2)cc1	i	i
O=C(NCC(O)c1ccsc1)NC1CCCCC1 (centres undefined)	i	i
Cc1nc(NCCNC(=O)Nc2cccc(C)c2C)cc(N2CCOCC2)n1	i	.
CC(C)S(=O)(=O)c1ccc(C(=O)Nc2nc3ccc(Br)cc3s2)cc1	.	+
Cc1nnsc1C(=O)NCCC(O)c1cccs1 (centres undefined)	i	i
Cc1cc(C)nc(Nc2nc(C(=O)NCc3ccc(OC(F)(F)F)cc3)cs2)n1	i	i
C=CCN1C(=O)SC(CC(=O)Nc2ccc(Br)cc2)C1=O (centres undefined)	i	+
COc1cc(N2CCN(C(=O)c3cnccn3)CC2)nc(C)n1	i	i
Cc1cc(C(=O)N(CCCN(C)C)c2nc3c(F)cc(F)cc3s2)on1	i	.
O=C(/C=C/c1ccco1)NCC1CCN(Cc2ccsc2)CC1	i	.
COc1ccc(OC)c2sc(N(CCN3CCOCC3)C(=O)c3ccc4c(c3)CCCC4)nc12	.	i
COc1ccc(NC(=O)NC2(c3nc(-c4ccsc4)no3)CCCCC2)cc1Cl	i	i
COc1cc(OC)cc(C(=O)NCC2(c3ccccc3)CCOCC2)c1	i	i
O=C(NCC(c1ccc(F)cc1)N1CCOCC1)C1CCCCC1 (centres undefined)	.	+
Cn1c(=O)c2c(nc(N=Nc3c(O)[nH]c4ccccc34)n2CCc2ccccc2)n(C)c1=O	.	i
CCC(C)NC(=O)c1cc2cc(Br)cc(OC)c2oc1=O (centres undefined)	i	i
COC(=O)c1ccc(C(=O)Nc2nnc(-c3cc(C)n(C)n3)o2)cc1	i	i
COc1cc(OC)cc(C(=O)Nc2ccc(N3CCCC3=O)cc2)c1	i	i
N#Cc1cccc(C(=O)Nc2ccc(CC(=O)N3CCOCC3)cc2)c1	i	i
COc1cccc(-c2cc(CC(=O)Nc3ccc4c(c3)OCO4)no2)c1	i	i
O=C1Cc2cc(NC(=O)NCc3ccc(Cl)cc3)ccc2N1	i	i
O=C(Cn1cnc(-c2cccs2)cc1=O)NCC(F)(F)F	i	+
